# Legend:
# Type in all cases: functional
# Plasmodium falciparum [1] = experiment: GSK_TCMDC: Inhibition of Plasmodium falciparum 3D7 in whole red blood cells, using parasite LDH activity as an index of growth. Test compounds present at 2uM
# Plasmodium falciparum [2] = experiment: GSK_TCMDC: Inhibition of Plasmodium falciparum Dd2 in whole red blood cells, using parasite LDH activity as an index of growth. Test compounds present at 2uM
# HepG2 = experiment: GSK_TCMDC: Percent inhibition of human HepG2 cell line. Test compounds present at 10uM.
Structure (SMILES),Inhibition (Plasmodium falciparum [1]) [%],Inhibition (Plasmodium falciparum [2]) [%],Inhibition (HepG2) [%]
COc1ccc2nc(C)cc(Nc3ccc(Cl)cc3)c2c1,89,3,10
CCn1c(C)c(C)c2cc(C(=O)Nc3ccon3)ccc21,95,93,3
OC1(C(F)(F)F)CC(c2ccccc2)=NN1c1nncc(-c2ccccc2)n1 (stereo not drawn),99,3,0
Brc1cc(Br)c2c(c1)C(NCCCNc1nc3ncccc3[nH]1)CCN2.O=C(O)CCC(=O)O (stereo not drawn),99,83,5
Cl.O=[N+]([O-])c1ccc(C(O)CNCCc2ccccc2)cc1OCc1ccccc1 (stereo not drawn),94,67,0
CC1(C)NC(N)=NC(=N)N1OCc1cc(Cl)c(Cl)cc1CON1C(=N)N=C(N)NC1(C)C,98,100,36
CN(C)Cc1ccc(-c2cc3c(Nc4ccc(OCc5cccc(F)c5)c(Cl)c4)ncnc3s2)[nH]1,100,84,8
CN(C)CCOc1ccc(-c2cc(-c3ccncc3)c(-c3ccc(Cl)c(O)c3)o2)cc1.Cl,99,93,0
Cl.O=c1cc(NCCCNCc2cc(Br)cs2)[nH]c2ccccc12,85,5,11
COCCNCC(O)Cn1c2ccc(Cl)cc2c2cc(Cl)ccc21 (stereo not drawn),95,74,15
Cc1cc(C(=O)NC2CCN(Cc3ccccc3)CC2)ccc1-c1nc2cc(Cl)c(Cl)cc2[nH]1,96,32,7

# — ChEMBL document CHEMBL1157539, “Thousands of chemical starting points for antimalarial lead identification” (Nature, 2010)
